Among all 320,000 compounds or so, about 22,000 (6.9%) were called active. Not shown: some 27% with an inconclusive outcome. The call rests on the fitted dose curve; in most records, active means well fitted inhibition curve with a large enough effect; inconclusive means small, poorly fitted or top-dose-only effect, or another doubt; inactive means no such curve, though single readings can be large or run the other way. What follows is part of a selection rich in actives, with near analogues and random picks from the rest. Where a call stands in place of a potency, no number is given.
Potency means the concentration at half of the fitted maximal effect.

This assay in a line: Primary qHTS for delayed death inhibitors of the malarial parasite plastid, 96 hour incubation. As to conditions: P. falciparum luciferase reporter growth; series mostly up to 28.7 µM. An excerpt: The goal of this screen is to discover new antimalarial compounds that act by inhibiting the development of the apicoplast in the malarial parasite Plasmodium falciparum. The biochemical processes that make this organelle essential for erythrocytic stage parasites are not well understood. However, antibiotics such as azithromycin and tetracycline, which target the apicoplast translational machinery, have a potent antimalarial effect.
We have developed a cell-based assay that measures parasite growth based on the expression of an integrated copy of a firefly luciferase reporter. To detect small molecules that cause this "delayed death" phenotype, erythrocytes infected with the luciferase-expressing parasites were incubated with compounds for either one or two generations, corresponding to 48 and 96 hours, respectively. Compounds that inhibit parasite growth in the second generation, but not the first, should be enriched in antimalarials that target the apicoplast. Growth inhibition is detected by a decrease in luciferase activity.
Assay Provider: David Fidock and Eric Ekland, Columbia University
Keywords: NIH Roadmap, MLPCN, MLI, MLSMR, qHTS, NCGC, qHTS, malaria, luciferase, viability
Four microliters of infected erythrocytes (2% hematocrit, 0.05% parasitemia final concentration) in culture medium were dispensed and the plates incubated for 96 hours at 37 C in 5% CO2. Two microliters of luciferase detection reagent was added and luminescence was detected by a ViewLux (PerkinElmer) reader.
In general terms: qHTS replaces the single test concentration by a dilution series.
`O=C(CSc1ccccc1)Nc1nnc(/C=C/c2ccccc2)s1`: the Potency entry was “inactive”. For `Cc1nc2sc(C(=O)c3ccccc3)c(N)c2c2c1CCCC2`, the Potency result was “inactive”.

Turning to `O=C(NCC(=O)N1CCCCCCC1)c1ccccc1Cl`, the Potency result is “inactive”. `COc1ccccc1NC(=O)Nc1nc(CC(=O)Nc2ccccc2F)cs1`: the Potency entry was “inactive”.

`Cc1ccc(NC(=O)CSc2nnc(COc3ccccc3C)o2)cc1`: the Potency result is “inactive”. In the case of `O=C(CC(=O)N/N=C\c1ccc(F)cc1)NCCc1ccccc1`, the Potency result is “inactive”.

As to `O=C(CN1CCN(c2ccccn2)CC1)NC1CCCCC1`, the Potency entry was “inactive”. For `O=C(O)CCCN1C(=O)C2C3c4ccccc4C(c4ccccc43)[C@@H]2C1=O` (some centres not stated), the Potency entry is “inactive”.

With `O=C(Nc1cccc(F)c1)NC1CCCCCCC1`, the Potency entry is “inactive”.

With `O=C(O)Cc1csc(-c2cccc(Oc3ccccc3)c2)n1`, the Potency entry is “inactive”. As for `O=c1cc(N2CCCCC2)c(-c2ccccc2)nn1Cc1cccc(F)c1`, the Potency is 11.7 µM (active).

`O=C(CN1CCN(c2ccc(F)cc2)CC1)Nc1ccccc1`: the Potency result was “inactive”. In the case of `Cc1ccccc1NC(=O)Cn1c(=O)n(CC2CCCO2)c(=O)c2ccccc21` (configuration not stated), the Potency was 2.33 µM (active). Consider `CN(Cc1cnccn1)C(=O)c1cc(COc2cccc(C(F)(F)F)c2)on1`, for which the Potency entry is “inactive”.

In the case of `CC(=O)Nc1ccc(Nc2nc3c(S(=O)(=O)c4ccc(C)c(C)c4)nnn3c3ccccc23)cc1`, the Potency result is “inactive”. Regarding `Cc1ccc(S(=O)(=O)Nc2nc(N)n(-c3ccccc3)n2)cc1`, the Potency entry was “inactive”. The result for `COc1cccc(CN(C)CC2CCCN(CCc3ccc(Cl)cc3)C2)c1OC` (configuration not stated) reads 2.94 µM (active); that for `Cn1cc(Cl)c(C(=O)NNC(=S)Nc2cccc(Cl)c2)n1`, “inactive”; that for `CN(C)CCN(C(=O)CN1C(=O)c2ccccc2C1=O)c1nc2cc3c(cc2s1)OCCO3`, “inactive”. Take `COCCN(C(=O)CCC(=O)Nc1ccccn1)C(C(=O)NCCC(C)C)c1ccc(OC)cc1` (configuration not stated): the Potency is 0.522 µM (active). As to `CC1CCCCN1C(=O)CCS(=O)(=O)Cc1ccccc1` (configuration not stated), the Potency entry was “inactive”. As for `C=CCc1c(C)nc2cc(-c3ccccc3)[nH]n2c1=O`, the Potency result is “inactive”. In the case of `CCOC(=O)Cc1csc(NC(=O)COc2ccc3c(C)cc(=O)oc3c2)n1`, the Potency entry is “inactive”.

For `COc1ccccc1C(=O)NCc1nnc(SC(C)C(=O)Nc2nccs2)n1C` (configuration not stated), the Potency entry is “inactive”. As to `CCOC(=O)CSc1nnc(-c2ccco2)n1C`, the Potency result was “inactive”. With `CC(NS(=O)(=O)c1ccccc1)c1n[nH]c(=S)n1-c1ccccc1` (configuration not stated), the Potency result is “inactive”. The figure for `COc1cc(OC)cc(-c2c(-c3cccs3)c3cc(-c4ccc(OC)cc4F)ccc3n2C)c1` is 5.86 µM (active); for `Cc1ccn(CCC(=O)N2c3ccccc3CC2C)n1` (configuration not stated) it is “inactive”. In the case of `CCOC(=O)C(=O)C1C(=O)Nc2ccccc21` (configuration not stated), the Potency result is “inactive”.

Consider `COC(=O)c1sccc1NC(=O)c1ccc(Cl)cc1`, for which the Potency result is “inactive”. On to `CC1CCCCN1S(=O)(=O)c1ccc(C(=O)Nc2nnc(-c3cccs3)o2)cc1` (configuration not stated), for which the Potency result was “inactive”.

With `CCCC(C(=O)NCc1ccco1)N(C(=O)CNS(=O)(=O)c1ccccc1)C1CCCC1` (configuration not stated), the Potency is 10.4 µM (active). In the case of `CC(C)(C)c1ccccc1NC(=O)CN1C(=O)NC2(CCCC2)C1=O`, the Potency result was “inactive”. As for `Cc1cnc(C)c(N2CCN(C(=O)C3CCC(=O)N(CCc4cccc(F)c4)C3)CC2)n1` (configuration not stated), the Potency is 14.7 µM (active). As to `CCOCCCNC(=O)C(NC(=O)CNC(=O)c1ccccc1)c1ccc(OC)cc1` (configuration not stated), the Potency entry is “inactive”. Regarding `COc1ccc(NC(=O)C(CC(C)C)NC(=O)C2CCC(C)CC2)cc1` (configuration not stated), the Potency result was “inactive”. As to `O=C(COC(=O)/C=C/c1cn(-c2ccccc2)nc1-c1cccnc1)Nc1ccc(Cl)cc1Cl`, the Potency entry is “inactive”.

For `CCNC(=O)c1cnn(-c2ccccc2)c1-c1ccccc1`, the Potency entry was “inactive”. `CCOC(=O)Nc1ccc(NC(=O)OCC)cc1`: the Potency result is “inactive”.

On to `CN(CC(=O)NCCc1ccc(F)cc1)CC(=O)Nc1ccc(F)c(F)c1F`, for which the Potency result was “inactive”. Regarding `O=C(Nc1ccc(S(=O)(=O)Nc2nccs2)cc1)c1cccc(S(=O)(=O)N2CCOCC2)c1`, the Potency is 11.7 µM (active). The result for `c1ccc(-c2cnc(CN3CCN(c4ccccc4)CC3)o2)cc1` reads “inactive”. In the case of `C=CCOc1ccc(/C=C/C(=O)OCC(=O)NC(C)c2ccc(F)cc2)cc1` (configuration not stated), the Potency entry is “inactive”. On to `COc1cccc(NC(=O)CSc2nccn(-c3ccc4c(c3)OCCO4)c2=O)c1`, for which the Potency result was “inactive”. Take `COc1ccc(C2/C=C\CN(CC(C)C)CC(=O)N2Cc2ccc(F)cc2)cc1` (configuration not stated): the Potency entry is “inactive”.

Turning to `CCCc1ccc(-c2csc(NC(=O)Cc3cccs3)n2)cc1`, the Potency was 11.7 µM (active). As for `Cc1ccc(OCc2n[nH]c(=S)n2-c2ccccc2)cc1`, the Potency result is “inactive”.

Consider `O=C(Nc1ccccc1Cl)NC1(C(=O)N2CCOCC2)CCCCC1`, for which the Potency result is “inactive”. In the case of `O=C(O)c1ccccc1C(=O)NC1=NN(c2ccccc2)CC1`, the Potency entry was “inactive”. For the compound `Oc1ccc(/C=N/NC2=NCCCCC2)c(O)c1`, the Potency result was “inactive”. Regarding `CN(C(=O)CC1C(=O)NCCN1Cc1ccc(F)cc1Cl)C1CCCCC1` (configuration not stated), the Potency result was “inactive”. The entry for `O=c1o[nH]c(-c2ccccc2)c1N=Nc1c(F)cccc1Cl` is “inactive”; for `CCn1c(=S)sc2c(=O)n(CC(=O)Nc3ccc(OC)cc3)c(C)nc21` it is “inactive”.

For the compound `CCN(CC)S(=O)(=O)c1ccc(N2CCOCC2)c(NC(=O)C(C)Oc2ccc(F)cc2)c1` (configuration not stated), the Potency is 14.7 µM (active). Consider `COc1cccc(NC(=O)C(Sc2nc3ccccc3c(=O)n2CC(C)C)c2ccccc2)c1` (configuration not stated), for which the Potency is 2.62 µM (active). In the case of `CCC(C(=O)NC1CCCCC1)N(C(=O)c1snc(C(N)=O)c1N)c1ccc(OC)cc1OC` (configuration not stated), the Potency entry is “inactive”. The entry for `Cc1cs/c(=N\N=C\c2ccc(O)cc2)n1Cc1ccco1` is “inactive”. The result for `COCCn1c(CN(Cc2ccccc2)Cc2ccccc2)nc2c1c(=O)n(C)c(=O)n2C` reads 2.94 µM (active). For `COc1ccc(OC)c(NC(=S)N2CCc3ccccc3C2)c1`, the Potency is 4.15 µM (active). Turning to `Cc1ccc(CNS(=O)(=O)CCNC(=O)c2ccccc2)cc1`, the Potency entry was “inactive”.

For the compound `COc1ccc(-c2cc(=O)oc3cc(OCC(=O)N[C@@H](Cc4c[nH]c5ccccc45)C(=O)O)ccc23)cc1`, the Potency result was “inactive”. On to `Cc1ccccc1N1CCN(CCCOc2ccc3c(C)cc(=O)oc3c2)CC1`, for which the Potency entry is “inactive”.

For `COc1ccc2c(c1)c(C(=O)N/N=C/c1cccs1)c(C)n2C`, the Potency entry is “inactive”. For the compound `O=C(Cn1c(=O)n(Cc2ccco2)c(=O)c2ccccc21)NCC1CCCO1` (configuration not stated), the Potency entry is “inactive”. For the compound `CCOC(=O)c1c(-c2ccccc2)oc2cc(Br)c(O)cc12`, the Potency entry was “inactive”. On to `COc1ccc(CCNC(=O)CCc2cn(C)c3ccccc23)c(OC)c1`, for which the Potency result was “inactive”. Regarding `COc1ccc(C2SCCN2S(=O)(=O)c2ccccc2)cc1OC` (configuration not stated), the Potency result is “inactive”.

As for `COc1cccc(NC(=O)CN(C)C(=O)c2cc(C3CC3)nn2-c2ccccc2)c1`, the Potency entry is “inactive”. On to `COc1ccccc1-c1nnc(SCC(=O)Nc2cc(C)on2)o1`, for which the Potency was 13.1 µM (active). As to `CCCCn1c(N)c(N(CCOC)C(=O)CSCC(=O)Nc2cccc(C)c2)c(=O)[nH]c1=O`, the Potency entry is “inactive”. The result for `O=C(O)C1CCCN1S(=O)(=O)c1ccc(Br)cc1` (configuration not stated) reads “inactive”; that for `OCC1(CCc2ccccc2)CCN(Cc2ccc3nsnc3c2)CC1`, 11.7 µM (active).
